# Source: the supplement of paper PMC10037445
# In all, about 2,900 compounds were measured (“NF-kB SEAP reporter activity, fold change vs agonist alone”: median about 0.99, highest 2% from about 2.6 on). What follows is part of a selection rich in the highest values, with near analogues and random picks from the rest.
# Legend:
# RAW-Dual [1] = experiment: NF-kB SEAP reporter activity, fold change vs agonist alone; cytotoxicity flag (confluency mask): not cytotoxic; higher = enhanced NF-kB activity
# Procedure, shortened: (§1)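 Library stock was pin-tooled at 50 nL into 384-well plates of RAW-Dual macrophages (50,000 cells/well, DMEM), followed 1 h later by a PRR agonist, and the cells were kept at 37 °C, 5% CO2. Supernatant collected after 20 hours was read for IRF by QuantiLuc luminescence and for NF-κB by QuantiBlue absorbance at 620 nm. Reporter activity is fold change over agonist-alone wells, and a well counted as cytotoxic when its IncuCyte confluency was below 70% of agonist controls in both mask sets.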
# RAW-Dual [2] = experiment: NF-kB SEAP reporter activity, fold change vs agonist alone; higher = enhanced NF-kB activity
# Procedure, shortened: as §1
# RAW-Dual [3] = experiment: NF-kB SEAP reporter activity, fold change vs agonist alone; cytotoxicity flag (confluency mask): cytotoxic (confluency <70% of control); higher = enhanced NF-kB activity
# Procedure, shortened: as §1
# [4] = agonist: ODN 1826 (TLR9) 0.5 ug/mL
# [5] = agonist: Pam2CSK4 (TLR2/6) 0.1 ug/mL
# [6] = agonist: Pam3CSK4 (TLR2/1) 0.1 ug/mL
# [7] = library stock concentration (final ~1000-fold dilution): 10 mM, cytotoxicity flag (confluency mask): not cytotoxic, agonist: Imiquimod (TLR7) […]
# [8] = library stock concentration (final ~1000-fold dilution): 10 mM, cytotoxicity flag (confluency mask): not cytotoxic, agonist: MPLA (TLR4) […]
# [9] = library stock concentration (final ~1000-fold dilution): 10 mM water, cytotoxicity flag (confluency mask): not cytotoxic, agonist: MPLA (TLR4) […]
compound,measurement,setting,value
CC1(C(=O)O)CCC2(C)CCC3(C)C(=CC(=O)C4C5(C)CCC(OC6OC(C(=O)O)C(O)C(O)C6OC6OC(C(=O)O)C(O)C(O)C6O)C(C)(C)C5CCC43C)C2C1.N.N (stereo not given) (library stock concentration (final ~1000-fold dilution): 10 mM),NF-kB SEAP reporter activity,RAW-Dual [1]; agonist: LPS (TLR4) 0.1 ug/mL,0.96
same,NF-kB SEAP reporter activity,RAW-Dual [1]; [4],0.88
same,NF-kB SEAP reporter activity,RAW-Dual [1]; [5],0.866
same,NF-kB SEAP reporter activity,RAW-Dual [1]; [6],1.15
CC1(C(=O)O)CCC2(C)CCC3(C)C(=CC(=O)C4C5(C)CCC(OC6OC(C(=O)O)C(O)C(O)C6OC6OC(C(=O)O)C(O)C(O)C6O)C(C)(C)C5CCC43C)C2C1.N.N (stereo not given),NF-kB SEAP reporter activity,RAW-Dual [2]; [7],0.926
same,NF-kB SEAP reporter activity,RAW-Dual [2]; [8],1.03
CC(C)n1nc(-c2cc3cc(O)ccc3[nH]2)c2c(N)ncnc21 (library stock concentration (final ~1000-fold dilution): 10 mM),NF-kB SEAP reporter activity,RAW-Dual [1]; agonist: LPS (TLR4) 0.1 ug/mL,3.13
same,NF-kB SEAP reporter activity,RAW-Dual [1]; [4],0.998
same,NF-kB SEAP reporter activity,RAW-Dual [1]; [5],1.01
same,NF-kB SEAP reporter activity,RAW-Dual [1]; [6],0.904
CC(C)n1nc(-c2ccc3oc(N)nc3c2)c2c(N)ncnc21,NF-kB SEAP reporter activity,RAW-Dual [2]; [7],1.76
same,NF-kB SEAP reporter activity,RAW-Dual [2]; [8],2.1
CC(C)n1nc(-c2ccc3oc(N)nc3c2)c2c(N)ncnc21 (library stock concentration (final ~1000-fold dilution): 10 mM),NF-kB SEAP reporter activity,RAW-Dual [1]; agonist: LPS (TLR4) 0.1 ug/mL,2.03
same,NF-kB SEAP reporter activity,RAW-Dual [1]; [4],1.69
same,NF-kB SEAP reporter activity,RAW-Dual [1]; [5],0.647
same,NF-kB SEAP reporter activity,RAW-Dual [1]; [6],0.973
CC(C)n1nc(-c2cc3cc(O)ccc3[nH]2)c2c(N)ncnc21,NF-kB SEAP reporter activity,RAW-Dual [2]; [7],0.933
same,NF-kB SEAP reporter activity,RAW-Dual [2]; [8],0.941
CC(C)n1nc(-c2ccc(NC(=O)Nc3cc(C(F)(F)F)ccc3F)cc2)c2c(N)ncnc21,NF-kB SEAP reporter activity,RAW-Dual [2]; [7],0.149
same,NF-kB SEAP reporter activity,RAW-Dual [2]; [8],0.261
CC(C)n1nc(-c2ccc(NC(=O)Nc3cc(C(F)(F)F)ccc3F)cc2)c2c(N)ncnc21 (library stock concentration (final ~1000-fold dilution): 10 mM),NF-kB SEAP reporter activity,RAW-Dual [1]; agonist: LPS (TLR4) 0.1 ug/mL,0.398
same,NF-kB SEAP reporter activity,RAW-Dual [1]; [4],0.196
same,NF-kB SEAP reporter activity,RAW-Dual [1]; [5],0.0706
same,NF-kB SEAP reporter activity,RAW-Dual [1]; [6],0.216
Cc1c(C(=O)Nc2ccc(N3CC(C)OC(C)C3)nc2)cccc1-c1ccc(OC(F)(F)F)cc1 (stereo not given),NF-kB SEAP reporter activity,RAW-Dual [2]; [7],0.808
same,NF-kB SEAP reporter activity,RAW-Dual [2]; [8],0.657
Cc1c(C(=O)Nc2ccc(N3CC(C)OC(C)C3)nc2)cccc1-c1ccc(OC(F)(F)F)cc1 (stereo not given) (library stock concentration (final ~1000-fold dilution): 10 mM),NF-kB SEAP reporter activity,RAW-Dual [1]; agonist: LPS (TLR4) 0.1 ug/mL,1.13
same,NF-kB SEAP reporter activity,RAW-Dual [1]; [4],1.35
same,NF-kB SEAP reporter activity,RAW-Dual [1]; [5],0.839
same,NF-kB SEAP reporter activity,RAW-Dual [1]; [6],1.12
N=C(N)NCCN1CCCCCCC1.O=S(=O)(O)O (library stock concentration (final ~1000-fold dilution): 10 mM water),NF-kB SEAP reporter activity,RAW-Dual [1]; agonist: LPS (TLR4) 0.1 ug/mL,1.13
same,NF-kB SEAP reporter activity,RAW-Dual [1]; [4],1.05
same,NF-kB SEAP reporter activity,RAW-Dual [1]; [5],1.06
same,NF-kB SEAP reporter activity,RAW-Dual [1]; [6],0.972
N=C(N)NCCN1CCCCCCC1.O=S(=O)(O)O,NF-kB SEAP reporter activity,RAW-Dual [2]; [9],1.05
CC1CC(=O)Nc2cccc(-c3ccc4c(c3)c(-c3cnn(C)c3)nn4C)c2N1 (stereo not given),NF-kB SEAP reporter activity,RAW-Dual [2]; [7],1.46
same,NF-kB SEAP reporter activity,RAW-Dual [2]; [8],2.15
CC1CC(=O)Nc2cccc(-c3ccc4c(c3)c(-c3cnn(C)c3)nn4C)c2N1 (stereo not given) (library stock concentration (final ~1000-fold dilution): 10 mM),NF-kB SEAP reporter activity,RAW-Dual [1]; agonist: LPS (TLR4) 0.1 ug/mL,3.26
same,NF-kB SEAP reporter activity,RAW-Dual [1]; [4],2.08
same,NF-kB SEAP reporter activity,RAW-Dual [1]; [5],0.673
same,NF-kB SEAP reporter activity,RAW-Dual [1]; [6],1.28
Cc1nc[nH]c1CN1CCc2c(c3ccccc3n2C)C1=O.Cl,NF-kB SEAP reporter activity,"RAW-Dual [2]; library stock concentration (final ~1000-fold dilution): 2 mM water, cytotoxicity flag (confluency mask): not cytotoxic, agonist: MPLA (TLR4) […]",1.06
Cc1nc[nH]c1CN1CCc2c(c3ccccc3n2C)C1=O.Cl (library stock concentration (final ~1000-fold dilution): 2 mM water),NF-kB SEAP reporter activity,RAW-Dual [1]; agonist: LPS (TLR4) 0.1 ug/mL,1.14
same,NF-kB SEAP reporter activity,RAW-Dual [1]; [4],1.09
same,NF-kB SEAP reporter activity,RAW-Dual [1]; [5],1.15
same,NF-kB SEAP reporter activity,RAW-Dual [1]; [6],0.961
NC(CSCCCO)C(=O)O (stereo not given) (library stock concentration (final ~1000-fold dilution): 10 mM water),NF-kB SEAP reporter activity,RAW-Dual [1]; agonist: LPS (TLR4) 0.1 ug/mL,1.11
same,NF-kB SEAP reporter activity,RAW-Dual [1]; [4],1.09
same,NF-kB SEAP reporter activity,RAW-Dual [1]; [5],1.22
same,NF-kB SEAP reporter activity,RAW-Dual [1]; [6],1.09
NC(CSCCCO)C(=O)O (stereo not given),NF-kB SEAP reporter activity,"RAW-Dual [2]; library stock concentration (final ~1000-fold dilution): 10 mM water, cytotoxicity flag (confluency mask): not cytotoxic, agonist: Imiquimod (TLR7) […]",0.937
same,NF-kB SEAP reporter activity,RAW-Dual [2]; [9],1.04
C=CC1(C)CC(OC(=O)CSC(C)(C)CNC(=O)C(N)C(C)C)C2(C)C(C)CCC3(CCC(=O)C32)C(C)C1O.Cl (stereo not given) (library stock concentration (final ~1000-fold dilution): 10 mM),NF-kB SEAP reporter activity,RAW-Dual [1]; agonist: LPS (TLR4) 0.1 ug/mL,1.22
same,NF-kB SEAP reporter activity,RAW-Dual [1]; [4],0.971
same,NF-kB SEAP reporter activity,RAW-Dual [1]; [5],0.669
same,NF-kB SEAP reporter activity,RAW-Dual [1]; [6],0.845
C=CC1(C)CC(OC(=O)CSC(C)(C)CNC(=O)C(N)C(C)C)C2(C)C(C)CCC3(CCC(=O)C32)C(C)C1O.Cl (stereo not given),NF-kB SEAP reporter activity,RAW-Dual [2]; [7],0.86
same,NF-kB SEAP reporter activity,RAW-Dual [2]; [8],1.25
CCCCCCCCCCCCCCCC(=O)NC(CCSC)C(=O)NCC(=O)NC(Cc1ccc(O)cc1)C(=O)NC(CCC(N)=O)C(=O)NC(CCCCN)C(=O)NC(CCCCN)C(=O)NC(CC(C)C)C(=O)NC(CCCNC(=N)N)C(=O)NC(CO)C(=O)NC(CCSC)C(=O)NC(C(=O)NC(CC(=O)O)C(=O)NC(CCCCN)C(=O)NC(Cc1ccc(O)cc1)C(=O)NC(CCCNC(=N)N)C(=O)NC(CC(C)C)C(=O)O)C(C)O (stereo not given) (library stock concentration (final ~1000-fold dilution): 10 mM),NF-kB SEAP reporter activity,RAW-Dual [3]; agonist: LPS (TLR4) 0.1 ug/mL,0.885
same,NF-kB SEAP reporter activity,RAW-Dual [3]; [4],0.714
same,NF-kB SEAP reporter activity,RAW-Dual [3]; [5],0.614
same,NF-kB SEAP reporter activity,RAW-Dual [3]; [6],0.68
CCCCCCCCCCCCCCCC(=O)NC(CCSC)C(=O)NCC(=O)NC(Cc1ccc(O)cc1)C(=O)NC(CCC(N)=O)C(=O)NC(CCCCN)C(=O)NC(CCCCN)C(=O)NC(CC(C)C)C(=O)NC(CCCNC(=N)N)C(=O)NC(CO)C(=O)NC(CCSC)C(=O)NC(C(=O)NC(CC(=O)O)C(=O)NC(CCCCN)C(=O)NC(Cc1ccc(O)cc1)C(=O)NC(CCCNC(=N)N)C(=O)NC(CC(C)C)C(=O)O)C(C)O (stereo not given),NF-kB SEAP reporter activity,"RAW-Dual [2]; library stock concentration (final ~1000-fold dilution): 10 mM, cytotoxicity flag (confluency mask): cytotoxic (confluency <70% of control), agonist: Imiquimod (TLR7) […]",1.02
same,NF-kB SEAP reporter activity,"RAW-Dual [2]; library stock concentration (final ~1000-fold dilution): 10 mM, cytotoxicity flag (confluency mask): cytotoxic (confluency <70% of control), agonist: MPLA (TLR4) […]",1.02
COc1ccc(Oc2cc(NCCC(F)(F)F)c3ncc(-c4ccc(C(=O)NC5CC5)c(C)c4)n3n2)c(F)c1F (library stock concentration (final ~1000-fold dilution): 10 mM),NF-kB SEAP reporter activity,RAW-Dual [1]; agonist: LPS (TLR4) 0.1 ug/mL,2.44
same,NF-kB SEAP reporter activity,RAW-Dual [1]; [4],1.78
same,NF-kB SEAP reporter activity,RAW-Dual [1]; [5],0.636
same,NF-kB SEAP reporter activity,RAW-Dual [1]; [6],0.913
COc1ccc(Oc2cc(NCCC(F)(F)F)c3ncc(-c4ccc(C(=O)NC5CC5)c(C)c4)n3n2)c(F)c1F,NF-kB SEAP reporter activity,RAW-Dual [2]; [7],1.19
same,NF-kB SEAP reporter activity,RAW-Dual [2]; [8],1.32
